ERK AVP block = qHTS Assay for Inhibitors of the ERK Signaling Pathway using a Homogeneous Screening Assay | HEK293-V1b, vasopressin-stimulated pERK AlphaScreen | Potency, µM (top dose mostly 57.5 µM), inactives show top-dose activity, negative = inhibition, actives largely listed as inhibitors | AID 995, 2007 | 72,000 tested, 0.99% active; further: on the % scale 0 is the no-effect control and ±100 the full control effect; nearly all actives have a fitted effect of over 55% in size
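V1b-HEK293 cells; cpd 30 min 37C; 25 nM vasopressin 5 min; lyse 10 min; AlphaScreen beads 5 hr RT. Normalized to DMSO basal and 25 nM vasopressin; AC50 by Hill fit.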
HEK293 cAMP cs = qHTS Assay for Agonists of the Thyroid Stimulating Hormone Receptor: Activators of Intracellular cAMP Concentrations in Parental HEK 293 | parental HEK293 CNG cAMP sensor, membrane potential fluorescence | Potency, µM (series often up to 57.1 µM), without a hit: at the top dose activation, hits mostly activators | 73,000 tested, 2.5% active | AID 938, 2007; further: % of control where 0% means no effect; nearly all actives have a fitted effect of over 55% in size
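Parental HEK 293 cells stably expressing a cAMP-gated CNG channel were loaded with membrane potential dye containing 100 uM RO 20-1724 for 60 min. Compound added for 30 min; depolarization read as fluorescence intensity at 590 nm.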
CRE-bla Fsk = Cell signaling CRE-BLA (Fsk stim). Potency, µM (series often up to 38.2 µM), inactives show top-dose activity change, negative = inhibition, hits mostly activators. CHO CRE-bla reporter (cAMP response element driving beta-lactamase), forskolin EC10, beta-lactamase ratio. AID 662, 2007. 71,000 tested, 2.5% active; active means well fitted activation curve with a large enough effect in the signal ratio, with a control signal flat, not every such curve was filed as active; inconclusive means small, poorly fitted or top-dose-only effect, or effect the other way, or a change in a side signal; the % refers to the signal ratio; further: % of control where 0% means no effect
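Titrated compounds plus EC10 NKH 477 on CHO CRE-bla cells, 3 h, 37 °C. CCF4, 2 h RT. Ratio 460/530 nm → AC50.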
TSHR ag = qHTS Assay for Agonists of the Thyroid Stimulating Hormone Receptor; Thyrotropin receptor (Homo sapiens), P16473; HEK293-CNG-TSHR cells (CNG channel as cAMP sensor), membrane potential dye, cAMP; Potency, µM (top dose mostly 57.1 µM), for inactives: at the top dose activation, usual class: activators; 73,000 tested, 0.48% active; active means well fitted activation curve with a large enough effect in the main read-out, with a control signal flat, not every such curve was filed as active; inconclusive means small, poorly fitted or top-dose-only effect, or a change in a side signal; inactive means no such curve, though single readings can be large or run the other way; % of control where 0% means no effect;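 further: the control signal comes from parental cells without the receptor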
Target sequence (P16473 whole entry, looked up): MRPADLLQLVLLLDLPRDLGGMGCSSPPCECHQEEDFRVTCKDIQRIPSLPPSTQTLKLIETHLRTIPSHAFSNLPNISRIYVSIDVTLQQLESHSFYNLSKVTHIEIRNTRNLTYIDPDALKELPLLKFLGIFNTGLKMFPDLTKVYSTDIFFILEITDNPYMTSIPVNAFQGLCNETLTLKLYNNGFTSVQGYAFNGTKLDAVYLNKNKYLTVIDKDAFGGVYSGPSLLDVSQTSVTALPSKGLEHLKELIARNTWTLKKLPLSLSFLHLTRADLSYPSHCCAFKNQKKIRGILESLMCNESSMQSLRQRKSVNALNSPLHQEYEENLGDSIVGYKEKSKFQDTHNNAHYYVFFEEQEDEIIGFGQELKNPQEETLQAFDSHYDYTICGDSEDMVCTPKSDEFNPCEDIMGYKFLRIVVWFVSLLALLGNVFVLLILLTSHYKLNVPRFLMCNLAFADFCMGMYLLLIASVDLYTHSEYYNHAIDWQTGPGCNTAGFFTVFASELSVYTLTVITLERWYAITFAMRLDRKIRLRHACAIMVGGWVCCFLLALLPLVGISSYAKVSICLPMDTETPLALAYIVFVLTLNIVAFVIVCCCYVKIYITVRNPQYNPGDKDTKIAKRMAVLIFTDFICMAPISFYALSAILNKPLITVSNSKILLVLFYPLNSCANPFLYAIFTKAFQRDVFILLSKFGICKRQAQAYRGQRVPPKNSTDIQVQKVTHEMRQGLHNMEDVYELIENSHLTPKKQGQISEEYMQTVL
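HEK 293 cells stably expressing TSHR and a modified CNG channel, with CNG-only parental cells as counterscreen, were preloaded 60 min at room temperature with membrane potential dye containing 100 uM RO 20-1724. Compound exposure was 30 min, and depolarization was read as fluorescence at 590 nm.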
Tau fil binding = qHTS Assay for Tau Filament Binding. 71,000 tested, 2% active. Microtubule-associated protein tau (Homo sapiens), P10636. Potency, µM (highest dose often 57.1 µM), inactives show at the top dose activity change, negative = inhibition. recombinant tau filaments, thioflavin S fluorescence, 15 h; filaments grown with octadecylsulfate alongside compound;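 further: on the % scale 0 is the no-effect control and ±100 the full control effect; actives lower thioflavin S fluorescence by blocking filaments or displacing dye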
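His-tagged recombinant human tau (exons 2, 3, 10; 1 uM final) fibrillized with 30 uM sodium octadecylsulfate, 15 h at 37 C, in pH 7.4 HEPES buffer with 10 uM thioflavine S and 5 mM DTT. Reduced ThS fluorescence (450/510 nm) marks activity.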
Active calls of the source: *; i = inactive; u = inconclusive; x = no result given; [ ] = remark or other dose. A selection: hits, their analogues and other compounds. The true share with any hit is near 7.6%. Unless noted, the call rests on the fitted dose curve; in most records, active means well fitted curve in the direction sought with a large enough effect; inconclusive means small, poorly fitted or top-dose-only effect, or another doubt; inactive means no such curve, though single readings can be large; an effect the other way counts as inactive or inconclusive. Potency means the concentration at half of the fitted maximal effect.

SMILES	ERK AVP block	HEK293 cAMP cs	CRE-bla Fsk	TSHR ag	Tau fil binding
CN1CCN(c2ncc3nc(-c4ccc(Cl)cc4)c(=O)n(CCC#N)c3n2)CC1	15%	u	u	u	3.2µM*
COc1cccc(NC(=O)c2ccccc2-c2nc(-c3ccccc3)no2)c1	-14%	10µM*	u	u	63%
Nc1cccc(B(O)O)c1	-1%	3%	x	0%	x
C=CCn1c(SCc2c(C)noc2C)nc2cc(C(=O)O)ccc2c1=O	2%	0%	u	23%	-10%
Cc1ccc2nc(CSc3nnc(-c4ccco4)n3-c3ccccc3)cc(=O)n2c1	20%	u	5µM*	u	8%
COc1ccc(OCCCC(=O)N2CCCc3ccccc32)cc1	15%	16µM*	15%	u	-7%
CCc1cc2c(c(CC)n1)CCC(=O)N2Cc1ccc(-c2ccccc2-c2nn[nH]n2)cc1	u	6%	12%	x	u
COc1ccc(-c2nnc3n2N=C(c2ccccc2)CS3)cc1OC	3%	1%	-7%	15%	-2%
O=C(c1cc(C(F)(F)F)cc(C(F)(F)F)c1)N1CCC[C@@]2(CCN(c3ccccc3)C2)C1	10%	6%	-6%	-7%	-17%
CCn1c2ccccc2c2cc(NC(=O)Cc3ccc(S(=O)(=O)N4CCOCC4)s3)ccc21	-8%	-1%	u	-11%	6.3µM*
O=c1c(CCc2ccccc2)nc2cnc(N3CCOCC3)nc2n1Cc1ccc(F)cc1	-15%	u	u	u	17%
CC(=O)N1CCN(c2ccc(NCc3ccccc3)cc2)CC1	u	-10%	11%	-3%	16µM*
N#CCCn1c(=O)c(-c2ccc(F)cc2)nc2cnc(N3CCOCC3)nc21	-5%	8%	0.4µM*	1%	28%
OC[C@@H]1O[C@H](n2cnc3c(/C=C(\O)c4ccccc4)ncnc32)[C@H](O)[C@@H]1O	16%[11.5 µM]	-14%[11.4 µM]	11%[7.6 µM]	1%[11.4 µM]	0%[11.4 µM]
O=C(Nc1ccc(N2CCN(C(=O)c3ccccc3)CC2)cc1)c1ccc(Br)o1	u	-10%	-7%	-15%	-27%
Cc1nc(NC2CCCCC2)c2nc(-c3ccccc3)n(CCCN(C)C)c2n1	6%	u	-1%	u	26%
Fc1ccc(Nc2ncnc3ccc(-c4ccoc4)cc23)cc1	-6%	13µM*	-9%	u	-16%
COc1ccccc1CNc1ncnc2ccc(-c3ccc(N(C)C)cc3)cc12	u	-64%	u	u	2µM*
CCOC(=O)C1CCN(C(=O)c2cc3c(-c4ccc(OC)c(OC)c4)nn(C)c3s2)CC1	u	-8%	2.5µM*	x	38%
Nc1nc2c(ncn2C2OC(COC(=O)c3ccccc3)C(OC(=O)c3ccccc3)C2OC(=O)c2ccccc2)c(=O)[nH]1 (stereo not given)	-23%	x	x	x	x
CCCNc1nc2c(c(=O)[nH]c(=O)n2C)n1CCCc1ccccc1	-22%	-10%	6%	4%	1%
COc1cc(NS(C)(=O)=O)c(OC)cc1NC(=O)c1ccccc1	-20%	29%	13%	2%	16µM*
C=CCn1c(SCc2cc(=O)n3ccsc3n2)nc2scc(C3CC3)c2c1=O	u	u	1.6µM*	u	45%
CCOC(=O)Cc1nnc(NC(=O)CSc2nnc3c4ccccc4n(C(C)C)c3n2)s1	-4%	2%	10µM*	9%[11.4 µM]	u
O=c1c2cc(Cl)ccc2oc2nc3n(c(=O)c12)CCCS3	-9%	-2%	10%	-2%	13µM*
CCNc1ncc2nc(C)c(=O)n(CCOC)c2n1	-16%	u	10µM*	u	1%
COC(=O)[C@@H]1C[C@H]1[C@@H](NC(=O)Oc1ccc(F)cc1)c1ccccc1	10%	10µM*	-21%	u	-4%
Cc1ccc2c(c1)c1c(n2CC(O)Cn2nc(C)c(Br)c2C)C(=O)CCC1 (stereo not given)	-1%	11%	0%	6%	3%

Compound activity from PubChem.
